Source: the supplement of paper PMC12636033
± gives the standard deviation of the averaged measurements. Whole data set: some 33,000 sequences, median “E-score (rank enrichment, -0.5 to 0.5)” near -0.0075, cut for the highest 2% near 0.23. The list comes from a sample in which the highest values are over-represented; it also holds similar and randomly drawn sequences.

These sequences were tested on WT Max(13-93) synthetic (M65Nle) (assay: PBM 8-mer E-score (E-score (rank enrichment, -0.5 to 0.5)); higher = stronger preferential binding).
Procedure: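 Protein binding microarray (universal PBM chip covering all 10-mers in fixed probe flanks) with chemically synthesized human Max(13-93) bHLH-LZ analogs (not full-length Max) bearing noncanonical residues (hArg, Tha, Aib, Nle at 65) and aromatic Cys staples. Read-out per 8-mer (and its reverse complement): E-score (rank-based enrichment, -0.5 to 0.5) and Z-score of median probe intensity.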

Sequence	PBM 8-mer E-score
ATAAAGCG	0.106 ± 0.045
AGCTGGAT	-0.164 ± 0.054
GGTTTAAA	0.233 ± 0.043
CTGTGCAC	-0.091 ± 0.017
CTACACGA	-0.00142 ± 0.052
ACACGCGA	0.157 ± 0.042
AACAGACA	0.184 ± 0.011
ATTAACGG	0.153 ± 0.089
ACGTGGGG	0.164 ± 0.08
ACGCGTGG	0.212 ± 0.03
CTACATTC	0.0193 ± 0.054
AAATGCGA	-0.0159 ± 0.018
ATAACATC	0.187 ± 0.028
GACCGATA	-0.0238 ± 0.067
TCGCTGCA	-0.149 ± 0.09
ACGTGCCC	0.247 ± 0.032
ATATATCC	0.237 ± 0.064
TATGAATA	0.151 ± 0.12
GAAGTAGA	0.0186 ± 0.0018
CGCGGCAA	-0.139 ± 0.079
AATGATAT	0.257 ± 0.086
AATACAAC	0.233 ± 0.077
CTAATCAG	0.027 ± 0.0044

Sequence	PBM 8-mer E-score
GATGTATA	0.117 ± 0.02
GTATTTTA	0.0179 ± 0.13
AATCACGT	0.399 ± 0.04
CCCCTAGA	0.0696 ± 0.042
GGAATAAA	0.0114 ± 0.13
CATGTGCC	0.327 ± 0.011
CATGATGG	-0.0865 ± 0.045
ATATGTTC	0.179 ± 0.0093
ATAATACG	0.179 ± 0.092
GGTGTGTA	0.0087 ± 0.0056
ACGTGGAA	0.271 ± 0.053
AACCCCAT	0.00208 ± 0.027
CTAAGTTA	-0.011 ± 0.089
ACCGCGCT	-0.146 ± 0.012
AAATATAT	0.248 ± 0.032
CGTCCCGA	-0.209 ± 0.12
CTGATTTA	0.0789 ± 0.0019
TCAAATCA	0.0295 ± 0.016
CACGCGTA	0.165 ± 0.036
ATACTCCC	0.0233 ± 0.061
CAAAACAA	0.129 ± 0.06
CATCATTA	0.238 ± 0.034
GCTACGTA	0.0754 ± 0.075

Sequence	PBM 8-mer E-score
CAGCATGG	0.331 ± 0.028
AAACACGC	0.24 ± 0.054
AGACGTGC	-0.0899 ± 0.02
CACGCGTC	0.266 ± 0.016
GCGTGTCC	0.127 ± 0.037
CGTATCTA	-0.0295 ± 0.068
CAAATCAA	0.245 ± 0.008
AGTACACG	0.233 ± 0.032
ACATGCGC	0.0958 ± 0.095
GTCGTCCA	-0.159 ± 0.064
AAGATGAA	0.0673 ± 0.0063
ATGTGGAC	0.238 ± 0.018
CCGAATCG	-0.0138 ± 0.033
ACGTTCGA	-0.101 ± 0.043
ACACACGT	0.295 ± 0.028
CGCGTGTC	0.232 ± 0.011
AGGAGCAT	0.00459 ± 0.16
CGCTGCGC	-0.152 ± 0.14
CGATGTGA	-0.114 ± 0.17
TAGGCACA	0.0603 ± 0.0065
GTATTGAA	0.119 ± 0.057
TGCGTACA	0.188 ± 0.13
CACATTTA	0.143 ± 0.021

Sequence	PBM 8-mer E-score
ATCCACAA	0.0288 ± 0.05
ACTAAAAT	0.073 ± 0.087
GAAACAAA	0.238 ± 0.025
AGTGCCCC	-0.0153 ± 0.009
ATGTGGAG	0.1647 ± 0.0014
GTGCATCA	0.0702 ± 0.089
CGCAAGAA	-0.121 ± 0.097
GCCCGCCC	0.0723 ± 0.054
GTCCTAAC	-0.0552 ± 0.13
AGAGAGCG	-0.102 ± 0.039
CTCGCGGC	-0.138 ± 0.055
CTATGGTA	0.0296 ± 0.11
AATTCCCC	0.0165 ± 0.05
ACGCTACT	-0.103 ± 0.057
TACATCTA	0.0666 ± 0.053
AACACCGG	-0.157 ± 0.029
CCGATCCC	-0.173 ± 0.033
CCATGCGC	0.153 ± 0.069
AGCGTGTA	0.11 ± 0.018
GCCACTGA	-0.158 ± 0.074
